Assay results from the supplement of paper PMC6555819.

Experiments:
Test in all cases: PBM binding z-score (relative to random genomic background probes); higher = stronger binding; sequences stand for … in GC…GCGATTGACAGCGTAGAATGAAGG
[1] = system: PPARg:RXRa DBDmut IVT, anti-RXR (DBD mutation: RXRa K156A/R161A, NR concentration 270 nM, RXRa partner concentration 90 nM)
Summary of the method: (§1)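 Scanned fluorescence from custom Agilent 4×180K protein-binding microarrays was regression-normalized. Binding z-scores use random background probes as reference. Ligand-free nuclear receptor dimers were incubated on the arrays for 1 h and detected with antibodies against each partner (one per run).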

[2] = system: PPARg:RXRa IVT, anti-PPARg (NR concentration 270 nM, RXRa partner concentration 90 nM)
Summary of the method: as §1

[3] = system: PPARg DBDmut:RXRa IVT, anti-PPARg (DBD mutation: PPARg1 K132A/R137A, NR concentration 270 nM, RXRa partner concentration 90 nM)
Summary of the method: as §1

[4] = system: PPARg DBDmut IVT, anti-PPARg (DBD mutation: PPARg1 K132A/R137A, NR concentration 270 nM)
Summary of the method: as §1

[5] = system: PPARg homodimer (NR concentration 180 nM)
Summary of the method: as §1

[6] = system: PXR:RXRa (NR concentration 270 nM, RXRa partner concentration 90 nM)
Summary of the method: as §1

[7] = system: PXR homodimer (NR concentration 270 nM)
Summary of the method: as §1

[8] = system: RARa:RXR (NR concentration 270 nM, RXRa partner concentration 90 nM)
Summary of the method: as §1

[9] = system: RARa homodimer (NR concentration 270 nM)
Summary of the method: as §1

[10] = system: RARb:RXRa (NR concentration 270 nM, RXRa partner concentration 90 nM)
Summary of the method: as §1

[11] = system: RARb homodimer (NR concentration 270 nM)
Summary of the method: as §1

[12] = system: RARg:RXRa (NR concentration 270 nM, RXRa partner concentration 90 nM)
Summary of the method: as §1

[13] = system: RARg homodimer (NR concentration 270 nM)
Summary of the method: as §1

[14] = system: RXRa DBDmut IVT, anti-RXR (DBD mutation: RXRa K156A/R161A, NR concentration 90 nM)
Summary of the method: as §1

[15] = system: RXRa homodimer (NR concentration 180 nM)
Summary of the method: as §1

[16] = system: THRa:RXRa (NR concentration 90 nM, RXRa partner concentration 90 nM)
Summary of the method: as §1

[17] = system: THRa homodimer (NR concentration 90 nM)
Summary of the method: as §1

[18] = system: VDR homodimer (NR concentration 270 nM)
Summary of the method: as §1

Sequence | PBM binding z-score [1] | PBM binding z-score [2] | PBM binding z-score [3] | PBM binding z-score [4] | PBM binding z-score [5] | PBM binding z-score [6] | PBM binding z-score [7] | PBM binding z-score [8] | PBM binding z-score [9] | PBM binding z-score [10] | PBM binding z-score [11] | PBM binding z-score [12] | PBM binding z-score [13] | PBM binding z-score [14] | PBM binding z-score [15] | PBM binding z-score [16] | PBM binding z-score [17] | PBM binding z-score [18]
CCTACTGGGGCAAAGGTTACCATACTCAGTACGA | 5.92 | 7.16 | 3.64 | 1.43 | 4.58 | 2.6 | -0.144 | 4.19 | -0.0268 | 2.6 | 2.27 | 3.72 | 1.99 | 0.241 | 3.86 | 1.85 | -0.303 | 0.381
CCTGCTGGGCCATCAGGTCATTGATATCAACGTT | 1.27 | 1.52 | -0.402 | -0.46 | 0.175 | 1.55 | 0.128 | 1.83 | -0.97 | 2.02 | 2.51 | 2.06 | 2.01 | 0.287 | 1.01 | 3.19 | 2.31 | 1.01
ATCGAAAGGTCTACGAGGTGAGTATACACCGTTT | -0.371 | 1.17 | 0.797 | 0.317 | 0.182 | 0.409 | 0.194 | 1.17 | 0.434 | 1.81 | 1.01 | 1.32 | 1.56 | -0.0758 | 1.11 | 2.26 | 0.606 | 0.124
TAGCCTAGGTCAGATCGGGCCAATATACGCTATA | 0.525 | 1.37 | -0.296 | -0.715 | 0.782 | 2.21 | -0.489 | 1.9 | -0.0136 | 2.94 | 2.28 | 2.9 | 3.4 | -0.355 | 1.51 | 4.32 | 0.165 | -0.261
AATACAGGGTCACTAGGCCAGTGTAGGTACGAAT | 4.34 | 5.58 | 1.71 | 1.25 | 2.55 | 3.37 | 0.255 | 4.63 | 0.647 | 4.13 | 3.48 | 5.29 | 5.09 | 2.82 | 6.04 | 3.4 | 1.26 | 2.89
TTACCAAGGAGAAGGTCGTTGATCCCTCTGTAGA | -0.339 | -0.0762 | -0.116 | 0.61 | 0.455 | 1.03 | -0.292 | 1.34 | -0.134 | 0.537 | 0.592 | 0.225 | 0.0485 | -0.392 | 1.27 | 0.759 | -0.096 | 0.372
GATACAGGGTCAGCTAGTGGCCAGAGTATGGAAA | 1.03 | 2.29 | -0.052 | -0.0645 | 1.79 | 1.89 | 0.153 | 3.05 | -0.0625 | 3.69 | 2.79 | 4.73 | 4.32 | 1.25 | 3.81 | 2.46 | 0.162 | 0.556
